In the supplement of paper PMC8975748:
Where a name gives a salt, the structure may show the parent alone. ± gives the standard deviation of the averaged measurements.

Columns and labels:
[1] = tested on: Saccharomyces cerevisiae BY4741 SeMeCo community; experiment: z-score of prototroph abundance vs DMSO median; higher = larger share of this subpopulation than in DMSO controls; conditions: 10 µM; 24 h; SM minimal medium; subpopulation (auxotrophy): Prototroph
Method in brief: (§1)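 Four plasmids, each restoring a single auxotrophy and encoding a distinct fluorescent protein, were carried by a Saccharomyces cerevisiae BY4741 community. After overnight growth to OD600 1.0 and dilution to 0.3, 70 µl per well was grown for 24 h in minimal SM medium on 384-well plates acoustically predosed with library drugs at 10 µM final. Following paraformaldehyde fixation, automated confocal microscopy was used, with single-auxotroph fluorescent strains defining thresholds and autofluorescence correction. Subpopulation abundance was then scored as a z-score against the vehicle-well median.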

[2] = tested on: Saccharomyces cerevisiae BY4741 SeMeCo community; experiment: z-score of subpopulation abundance vs DMSO median, subpopulation auxotrophic for U; higher = larger share of this subpopulation than in DMSO controls; conditions: 10 µM; 24 h; SM minimal medium; subpopulation (auxotrophy): U
Method in brief: as §1

[3] = tested on: Saccharomyces cerevisiae BY4741 SeMeCo community; experiment: z-score of subpopulation abundance vs DMSO median, subpopulation auxotrophic for H; higher = larger share of this subpopulation than in DMSO controls; conditions: 10 µM; 24 h; SM minimal medium; subpopulation (auxotrophy): H
Method in brief: as §1

[4] = tested on: Saccharomyces cerevisiae BY4741 SeMeCo community; experiment: z-score of subpopulation abundance vs DMSO median, subpopulation auxotrophic for LM; higher = larger share of this subpopulation than in DMSO controls; conditions: 10 µM; 24 h; SM minimal medium; subpopulation (auxotrophy): LM
Method in brief: as §1

[5] = tested on: Saccharomyces cerevisiae BY4741 SeMeCo community; experiment: z-score of subpopulation abundance vs DMSO median, subpopulation auxotrophic for HM; higher = larger share of this subpopulation than in DMSO controls; conditions: 10 µM; 24 h; SM minimal medium; subpopulation (auxotrophy): HM
Method in brief: as §1

[6] = tested on: Saccharomyces cerevisiae BY4741 SeMeCo community; experiment: z-score of subpopulation abundance vs DMSO median, subpopulation auxotrophic for HU; higher = larger share of this subpopulation than in DMSO controls; conditions: 10 µM; 24 h; SM minimal medium; subpopulation (auxotrophy): HU
Method in brief: as §1

[7] = tested on: Saccharomyces cerevisiae BY4741 SeMeCo community; experiment: z-score of subpopulation abundance vs DMSO median, subpopulation auxotrophic for UM; higher = larger share of this subpopulation than in DMSO controls; conditions: 10 µM; 24 h; SM minimal medium; subpopulation (auxotrophy): UM
Method in brief: as §1

[8] = tested on: Saccharomyces cerevisiae BY4741 SeMeCo community; experiment: z-score of subpopulation abundance vs DMSO median, subpopulation auxotrophic for HL; higher = larger share of this subpopulation than in DMSO controls; conditions: 10 µM; 24 h; SM minimal medium; subpopulation (auxotrophy): HL
Method in brief: as §1

[9] = tested on: Saccharomyces cerevisiae BY4741 SeMeCo community; experiment: z-score of subpopulation abundance vs DMSO median, subpopulation auxotrophic for HLU; higher = larger share of this subpopulation than in DMSO controls; conditions: 10 µM; 24 h; SM minimal medium; subpopulation (auxotrophy): HLU
Method in brief: as §1

[10] = tested on: Saccharomyces cerevisiae BY4741 SeMeCo community; experiment: z-score of subpopulation abundance vs DMSO median, subpopulation auxotrophic for HLM; higher = larger share of this subpopulation than in DMSO controls; conditions: 10 µM; 24 h; SM minimal medium; subpopulation (auxotrophy): HLM
Method in brief: as §1

[11] = tested on: Saccharomyces cerevisiae BY4741 SeMeCo community; experiment: z-score of subpopulation abundance vs DMSO median, subpopulation auxotrophic for HUM; higher = larger share of this subpopulation than in DMSO controls; conditions: 10 µM; 24 h; SM minimal medium; subpopulation (auxotrophy): HUM
Method in brief: as §1

[12] = tested on: Saccharomyces cerevisiae BY4741 SeMeCo community; experiment: z-score of subpopulation abundance vs DMSO median, subpopulation auxotrophic for LUM; higher = larger share of this subpopulation than in DMSO controls; conditions: 10 µM; 24 h; SM minimal medium; subpopulation (auxotrophy): LUM
Method in brief: as §1

[13] = tested on: Saccharomyces cerevisiae BY4741 SeMeCo community; experiment: z-score of subpopulation abundance vs DMSO median, subpopulation auxotrophic for HLUM; higher = larger share of this subpopulation than in DMSO controls; conditions: 10 µM; 24 h; SM minimal medium; subpopulation (auxotrophy): HLUM
Method in brief: as §1

[14] = tested on: Saccharomyces cerevisiae BY4741 SeMeCo community; experiment: mean cell size (pixel area) (pixels); higher = larger cells; conditions: 10 µM; 24 h; SM minimal medium
Method in brief: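 A Saccharomyces cerevisiae BY4741 community carrying four plasmids, each with a fluorescent marker and each complementing one auxotrophy, was exposed for 24 h to drug at a final 10 µM in SM medium in acoustically predosed 384-well plates. The overnight preculture (OD600 = 1.0) was diluted to OD600 = 0.3 before 70 µl was added per well. Cells were then fixed with paraformaldehyde, imaged by automated confocal microscopy and analysed in Harmony to derive mean cell pixel area per well, averaged over 3 replicates. Same SeMeCo high-content imaging drug screen: Selleck FDA-approved drugs at 10 µM, 24 h in SM medium, 384-well plates, 3 replicates.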

[15] = tested on: Saccharomyces cerevisiae BY4741 SeMeCo community; experiment: z-score of subpopulation abundance vs DMSO median, subpopulation auxotrophic for L; higher = larger share of this subpopulation than in DMSO controls; conditions: 10 µM; 24 h; SM minimal medium; subpopulation (auxotrophy): L
Method in brief: as §1

[16] = tested on: Saccharomyces cerevisiae BY4741 SeMeCo community; experiment: z-score of subpopulation abundance vs DMSO median, subpopulation auxotrophic for M; higher = larger share of this subpopulation than in DMSO controls; conditions: 10 µM; 24 h; SM minimal medium; subpopulation (auxotrophy): M
Method in brief: as §1

[17] = tested on: Saccharomyces cerevisiae BY4741 SeMeCo community; experiment: z-score of subpopulation abundance vs DMSO median, subpopulation auxotrophic for LU; higher = larger share of this subpopulation than in DMSO controls; conditions: 10 µM; 24 h; SM minimal medium; subpopulation (auxotrophy): LU
Method in brief: as §1

SMILES	z-score of prototroph abundance [1]	z-score of subpopulation abundance [2]	z-score of subpopulation abundance [3]	z-score of subpopulation abundance [4]	z-score of subpopulation abundance [5]	z-score of subpopulation abundance [6]	z-score of subpopulation abundance [7]	z-score of subpopulation abundance [8]	z-score of subpopulation abundance [9]	z-score of subpopulation abundance [10]	z-score of subpopulation abundance [11]	z-score of subpopulation abundance [12]	z-score of subpopulation abundance [13]	mean cell size [14]	z-score of subpopulation abundance [15]	z-score of subpopulation abundance [16]	z-score of subpopulation abundance [17]
CO/N=C(/C(=O)N[C@@H]1C(=O)N2C(C(=O)OCOC(=O)C(C)(C)C)=C(C)CS[C@H]12)c1csc(N)n1 [Cefetamet pivoxil hydrochloride]	-1.5	0.3	1.26	0.52	1.3	0.78	0.64	1.33	1.65	1.15	0.8	1.09	0.63				
CC(=O)NO [Acetohydroxamic acid]		-0.68		0.84	0.32	-0.11	-0.03		0.42	0.6		1.04	0.86	12.5 ± 0.15	1.33		
CC[C@@]1(O)C(=O)OCc2c1cc1n(c2=O)Cc2cc3c(CN(C)C)c(O)ccc3nc2-1 [Topotecan HCl]	1.13	-1.89		0.34	0.51	-2.17	-1.6	0.17		0.12	-0.98	-0.62	-0.39	12.5 ± 0.14	0.17	1.3	-1.86
Cc1cc2c(s1)Nc1ccccc1N=C2N1CCN(C)CC1 [Olanzapine]	0.17	-0.29	-0.12	0.65	0.2	0.19	0.07	-0.15		-0.05	-0.5	-0.6	0.21	12.5 ± 0.2	-0.11	0.84	-0.6
COc1cccc2c1C(=O)c1c(O)c3c(c(O)c1C2=O)C[C@@](O)(C(C)=O)C[C@@H]3O[C@H]1C[C@H](N)[C@H](O)[C@H](C)O1 [Daunorubicin HCl]	-0.6	4.14	0.44	-1.4	-3.07	4.21	0.35	0.73		-0.29	1.29	1.18	5.15	12.78 ± 0.043	-1.28	-4.78	3.27
Nc1ccc(S(=O)(=O)c2ccc(N)cc2)cc1 [Dapson]	-0.54	0.04		0.51	0.93	0.31	0.45	0.32		-0.14	0.6	0.92		12.5 ± 0.26	0.59	0.68	0.91
COc1ccc(CC2c3cc(OC)c(OC)cc3CC[N+]2(C)CCC(=O)OCCCCCOC(=O)CC[N+]2(C)CCc3cc(OC)c(OC)cc3C2Cc2ccc(OC)c(OC)c2)cc1OC (centres undefined) [Atracurium Besylate]	-0.17	-0.48	0.57	0.79	0.41	0.23		1.4		0.51	0.71	0.45	-0.07	12.4 ± 0.24	1.52	-0.87	0.39
Clc1ccc(CCC(Cn2ccnc2)Sc2c(Cl)cccc2Cl)cc1 (centres undefined) [Butoconazole nitrate]	-7.6	1.85			1.46	13.3	0.67	14.5		20.2	5.03	0.2	20.4	12.5 ± 0.15	-1.91	-9.08	1.13
CS(=O)(=O)Nc1ccc([N+](=O)[O-])cc1Oc1ccccc1 [Nimesulide]	0.12	-0.45	-0.25	0.74		-0.2	-0.24	0.8		-0.08	0.28	0.62		12.5 ± 0.22	0.65	-0.1	0.49
Cc1ccc(Cl)c(Nc2ccccc2C(=O)O)c1Cl [Meclofenamate Sodium]	1.11	-0.1		-0.57	-0.47	-0.21	-0.07	-0.49		-0.85	-0.63	-0.74	-0.31	12.7 ± 0.19	-0.25	0.25	-0.57
CCCc1nn(C)c2c(=O)[nH]c(-c3cc(S(=O)(=O)N4CCN(C)CC4)ccc3OCC)nc12 [Sildenafil]	1.69	-0.11		-0.52	-0.93	0.7	-0.73	-1.43		-1.11	-0.61	-0.21	0.26	11.4 ± 0.3	-1.03	-1.17	-0.5
C#CCC(Cc1cnc2nc(N)nc(N)c2n1)c1ccc(C(=O)N[C@@H](CCC(=O)O)C(=O)O)cc1 (some centres undefined) [Pralatrexate]		-4.47	3.97	3.24	5.98	-3.79	-5.43	4.02		4.47	-2.23	-1.33	1.08	14.4 ± 0.34	3.17	2.68	-3.34
CCCN(CCC)CCc1cccc2c1CC(=O)N2 [Ropinirole HCl]	-0.81	0.26	-0.16	0.91		0.41	0.06	0.65		-0.19	0.58	1.74	0.64	12.4 ± 0.22	1.95	-0.4	1.24
C[N+]1(C)CCC(OC(=O)C(O)(c2ccccc2)C2CCCC2)C1 (centres undefined) [Glycopyrrolate]	-0.59	1.42	-0.58	-0.6	-0.21	0.57	1.58	-0.5		0.17	0.23	0.56	-0.01	12.32 ± 0.11	-0.73	0.07	0.76
